# RORgamma inh: ROR gamma (mouse) transcription inhibition; P51450; Drosophila S2 Gal4-RORgamma UAS-luciferase reporter, 20 h; Potency, µM (titrated, usually from 53.6 µM), for the others: top-dose activity change, negative = inhibition, usual class: inhibitors; 310,000 tested, 5.4% active; AID 2551; further: nearly all actives have a fitted effect of over 60% in size
# Target sequence (P51450 whole entry, looked up, the tested form may be a part): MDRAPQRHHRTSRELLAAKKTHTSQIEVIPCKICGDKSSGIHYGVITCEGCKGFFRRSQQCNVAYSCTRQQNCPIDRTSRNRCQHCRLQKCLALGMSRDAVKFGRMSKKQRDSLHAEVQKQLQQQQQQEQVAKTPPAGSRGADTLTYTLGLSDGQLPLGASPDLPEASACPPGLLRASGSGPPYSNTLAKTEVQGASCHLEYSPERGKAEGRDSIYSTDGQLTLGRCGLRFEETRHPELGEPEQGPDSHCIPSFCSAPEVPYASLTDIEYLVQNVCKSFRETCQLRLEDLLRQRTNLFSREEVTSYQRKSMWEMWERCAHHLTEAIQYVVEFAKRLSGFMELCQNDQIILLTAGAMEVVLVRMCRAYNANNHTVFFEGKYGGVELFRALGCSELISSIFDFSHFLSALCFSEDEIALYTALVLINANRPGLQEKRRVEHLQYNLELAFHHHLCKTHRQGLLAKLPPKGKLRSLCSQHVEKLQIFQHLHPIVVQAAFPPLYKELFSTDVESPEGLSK
#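 Stable Schneider cell line, Gal4 DNA-binding domain fused to ROR gamma, UAS-luciferase. Cmpd 1 hr RT → CuSO4 700 uM final → 20 hr RT → luciferase reagent 10 min → luminescence.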
# ELG1 repair inh: ELG1-dependent DNA repair inhibition; AID 504467; Potency, µM (top dose mostly 46.1 µM), inactives show top-dose activity change, negative = inhibition, actives largely listed as inhibitors; 330,000 tested, 2.3% active; HEK293T ELG1-luciferase reporter, luminescence, 16 h; DNA damage induced by 5-fluorouridine; further: nearly all actives have a fitted effect of over 55% in size
#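 HEK293T cells expressing luciferase-tagged ELG1 (2,000/well) received 5-Fluorouridine plus compound or DMSO for 16 hr at 37 °C. Luciferase was read by ONE-Glo luminescence after 30 min at room temperature.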
# ALOX12 inh: ALOX12 (human) lipoxygenase inhibition. 580,000 tested, 1.1% active. Potency, µM (series often up to 108 µM), without a hit: at the top dose activity change, negative = inhibition, actives largely listed as inhibitors. AID 1671190. P18054. purified 12hLO, xylenol orange hydroperoxide absorbance
#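 Purified human 12hLO at 150 nM in 25 mM Hepes, 0.01% Triton X-100, pH 7.0, preincubated 15 min at room temperature with compound. Reaction started with 40 uM arachidonic acid, 30 min at room temperature. Hydroperoxide measured by Fe-xylenol orange, 573/405 nm absorbance ratio.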
# DT40 TDP1 CPT: DT40-hTDP1 cell growth loss with CPT | chicken DT40 Tdp1-/-;hTDP1 cells + 20 nM CPT, ATP luminescence, 48 h | Potency, µM (top dose mostly 46.2 µM), inactives show at the highest dose activity change, negative = growth inhibition, most hits filed as inhibitors | 420,000 tested, 12% active | AID 686979; further: nearly all actives have a fitted effect of over 55% in size
#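 Chicken DT40 Tdp1-/- cells stably complemented with human TDP1 were seeded at 400 cells/well in medium containing 20 nM camptothecin, exposed to pin-transferred compounds, and grown at 37 °C for at least 48 hr. Viability was read as ATP luminescence.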
# Gal4-VP16 FLuc: Gal4-VP16 reporter inhibition counter-screen | Drosophila S2 Gal4-VP16 UAS-luciferase, luminescence, 20 h | Potency, µM (doses to about 53.6 µM), without a hit: at the highest dose activity, negative = inhibition, usual class: inhibitors | 310,000 tested, 3.5% active | AID 2546;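 further: Gal4-VP16 expression switched on by copper sulfate through the metallothionein promoter; nearly all actives have a fitted effect of over 50% in size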
# TDP1 cell noCPT: qHTS for Inhibitors of human tyrosyl-DNA phosphodiesterase 1 (TDP1): qHTS in cells in absence of CPT; DT40 Tdp1-/- hTDP1 cells, no CPT, ATP luminescence, 48 h; Potency, µM (highest dose often 46.2 µM), inactives show top-dose activity change, negative = growth inhibition, most hits filed as inhibitors; 420,000 tested, 15% active; AID 686978, 2013; further: nearly all actives have a fitted effect of over 55% in size
#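 No-CPT arm: Tdp1-/-;hTDP1 DT40 cells (400/well) plus compounds, incubated ≥48 hr at 37 °C. Readout CellTiter-Glo luminescence.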
# * marks the source's active call; other numbers are inactive results; i = inactive; ? = inconclusive; / = not tested or not shown; ! = not confirmed by another sample; [ ] = remark or other dose. The list is not random: actives were taken first. Their share in the collection is about 15%. The call rests on the fitted dose curve; in most records, active means well fitted curve in the direction sought with a large enough effect; inconclusive means small, poorly fitted or top-dose-only effect, or another doubt; inactive means no such curve, though single readings can be large; an effect the other way counts as inactive or inconclusive. On the % scale 0 is the no-effect control and ±100 the full control effect; potency means the concentration at half of the fitted maximal effect.
SMILES,RORgamma inh,ELG1 repair inh,ALOX12 inh,DT40 TDP1 CPT,Gal4-VP16 FLuc,TDP1 cell noCPT
COc1ccc(CCn2c(SCC(=O)Nc3cc(C)on3)nc3ccccc3c2=O)cc1OC,-11.0%,3.8%,6.1%,?,-0.1%,?
CCc1ccc(S(=O)(=O)N2CCC(Oc3ncccc3C(=O)N(C)C)C2)cc1 (centres undefined),/,/,27.8%,/,/,/
CC(C)OC(=O)/C(=C\c1ccc2c(c1)c1ccccc1n2C)NC(=O)c1ccccc1,26.6%,?,0.0%,20.6µM*,?,20.6µM*
O=C(NCCCCc1ccccc1)c1ccc(Br)cc1,26.3%,?,0.0%,?,-5.6%,?
COc1ccc(N2CCN(CCC(N)=O)CC2)cc1,-12.6%,5.0%,-15.4%,2.3%,-0.9%,-1.9%
CC(=O)Nc1cncc(-c2cccc(C(=O)N3CCOCC3)c2)n1,/,/,-5.6%,-36.8%,/,6.51µM*
O=C1C=C(O)CC(c2ccco2)C1 (centres undefined),-17.5%,1.5%,?,-9.0%,-1.1%,-0.9%
O=C(Nc1ccccc1)N1C[C@@H]2C[C@H](C1)c1ccc(-c3cccc(C(F)(F)F)c3)c(=O)n1C2,/,/,-57.9%,/,/,/
COc1ccc(C(=O)Nc2sc3c(c2C(N)=O)CCCC3)cc1OC,-0.1%,/,230.8%,/,3.6%,/
C/C(CC12CC3CC(CC(C3)C1)C2)=N\NC(=O)C1CC1,/,/,51.6%,/,/,/
CCCCC[C@H]1CN(CCc2ccccc2)C(=O)[C@@H]1CC(=O)NCc1ccc(OC)cc1,42.8%,-1.8%,-16.9%,?,1.6%,18.4µM*
Cc1cc(C)n2nc(SCC(=O)c3cc(C)n(C4CCS(=O)(=O)C4)c3C)nc2n1 (centres undefined),/,/,-13.4%,/,/,/
Cc1cccc(C)c1Nc1c(-c2ccc(N3CCOCC3)cc2)nc2cnccn12,1.2%,-0.9%,-19.3%,?,10.6%,18.4µM*
CCC(C)n1c(SC(C)C#N)nc2ccccc2c1=O (centres undefined),14.7%,0.9%,-3.1%,?,5.6%,23.1µM*
Cn1cc(C(=O)N/N=C/c2ccc(Br)c([N+](=O)[O-])c2)c2ccccc21,-0.3%,?,0.0%,?,2.5%,?
CC1COc2ccccc2N1S(=O)(=O)c1ccc(Cl)cc1 (centres undefined),40.2%,?,2.9%,-4.7%,-0.5%,23.1µM*
C/C=C(\C)C(=O)NCCN1C2=NC[C@@H](Cc3ccccc3)N2C[C@@H]1Cc1ccc(OC)cc1,/,/,-1.0%,-26.1%,/,-29.5%
CC(C)C(=O)Nc1c(-c2cccc(Cl)c2)c(=O)c2ccccc2n1C,-2.2%,2.4%,i,18.4µM*,3.8%,23.1µM*
Cc1cccc(NC(=O)/C=C/c2cccs2)n1,?,?,0.0%,-12.6%,22.4µM*,-26.7%
COc1ccc([N+](=O)[O-])cc1NCC(=O)Nc1cccc(S(=O)(=O)N2CCCC2)c1,/,?,-19.8%,?,/,16.4µM*
CC(=O)Nc1cc(-c2ccc(N)cc2)cn2c(-c3cccc(C(F)(F)F)c3)cnc12,/,/,?,16.4µM*,/,16.4µM*
COc1ccc(C)cc1NC(=O)Cn1c(=O)oc2ccccc21,2.3%,2.2%,322.4%,9.2µM*,4.3%,2.06µM*
CCc1nnc(NC(=O)c2ccc3ccccc3n2)s1,3.1%,?,-10.0%,?,-1.6%,18.4µM*
c1ccc(-c2cn(C[C@H]3CC[C@@H]([C@@H]4CC[C@H](Cn5cc(-c6ccccn6)nn5)O4)O3)nn2)nc1,-5.8%,8.4%,?,-28.5%,-1.8%,-23.5%
CN(C)c1ccc(CN2CCC3(CC2)CC(=O)Nc2ccccc2O3)cc1,/,/,5.0%[6.33 µM],/,/,/
SMILES,RORgamma inh,ELG1 repair inh,ALOX12 inh,DT40 TDP1 CPT,Gal4-VP16 FLuc,TDP1 cell noCPT
Cn1c(=O)[nH]c(=O)c2c1nc(Nc1cccc(Cl)c1Cl)n2CC(=O)O,/,/,9.4%,/,/,/
COc1ccc(CNC(=O)C2Cc3c(-c4ccccc4)ccnc3O2)cc1OC (centres undefined),/,/,3.0%,?,/,?
O=C(CCN1CCCCCC1)c1ccccc1,-8.2%,15.7%,0.0%[57.4 µM],3.26µM*,-8.4%,3.66µM*
COc1ccc(-c2cc(-c3ccccc3)c(C#N)c(S(C)=O)n2)cc1 (centres undefined),?,-16.3%,-21.7%,3.26µM*,?,3.26µM*
Fc1cc(F)cc(Cc2nc3nccc(-c4ccsc4)n3n2)c1,/,/,2.3%,/,/,/
Cc1nnc(C)c2c(C)n(Cc3ccc4c(c3)OCO4)c(C)c12,-35.7%,-9.5%,-24.6%,13µM*,0.0%,16.4µM*
Cc1cccc(-c2c(NC(=O)c3ccco3)oc3c(C)cccc3c2=O)c1,-19.7%,-18.0%,-19.1%,?,2.6%,25.9µM*
CC[C@H]1OC(=O)[C@H](C)C(=O)[C@H](C)[C@@H](O[C@@H]2O[C@H](C)C[C@H](N(C)C)[C@H]2O)[C@](C)(OC)C[C@@H](C)C(=O)[C@H](C)[C@H]2N(CCCCn3cnc(-c4cccnc4)c3)C(=O)O[C@]12C,/,/,/,2.37µM*!,/,2.11µM*
CCn1ncc(N2CCCC(CC(=O)NCCc3ccccc3)C2)cc1=O (centres undefined),/,/,-3.5%,/,/,/
COC(=O)[C@H]1C[C@@]2(O)CN(S(=O)(=O)c3ccc(C)cc3)C[C@@]2(OC(=O)NCc2ccc(OC)c(OC)c2)C[C@H]1C(=O)OC,/,/,4.1%,-12.3%,/,?
COc1cccc(C2CC(=O)N(c3cccc(C(F)(F)F)c3)C3=C2C(=O)OC3)c1OC (centres undefined),/,/,-1.0%,/,/,/
CCOC(=O)c1cc2cc(C(=O)NC(C)CC)ccc2[nH]1 (centres undefined),/,/,-16.2%,/,/,/
O=C(NC(=S)N1CCOCC1)C12CCC3CC(CC(C3)C1)C2,1.26µM*,13.6%,-20.7%,-16.4%,1.78µM*,19.7%
COC(=O)C1=C(C)N(Cc2ccc(F)cc2)C(=S)NC1c1ccc(Cl)cc1 (centres undefined),/,/,39.8µM*,/,/,/
Cc1[nH]c2ccccc2c1/C=C/c1nc2ccccc2c(=O)[nH]1,-63.8%,?,?,?,?,10.3µM*
Cc1c(NC(=O)c2ccco2)cccc1-c1nc2cccnc2s1,-0.7%,-17.4%,-5.3%,20.6µM*,-2.8%,?
COc1ccc2[nH]cc(C(C(=O)O)N3CCN(C(=O)OC(C)(C)C)CC3)c2c1 (centres undefined),/,/,-2.7%,/,/,/
